Measured values taken from PubChem BioAssay (NCATS).
Results filed as inconclusive are left out. Activity calls are given as the source filed them. Calls come from the whole dose curve; as a rule, active = well fitted curve in the direction sought with a large enough effect; inconclusive = small, poorly fitted or top-dose-only effect, or another doubt; inactive = no such curve, though single readings can be large; an effect the other way counts as inactive or inconclusive.

Assays:
[1] = qHTS of pediatric cancer cell lines to identify multiple opportunities for drug repurposing: Confirmatory screen for BT-37 cells (AID 1347117);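 note: viability measured after 48 h of compound exposure; nearly all actives have a fitted effect of over 55% in size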
Outline: (§1)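 Cells (500-1,000/well) in growth media were settled 5 h at 37 degrees C, then given compounds for 48 h. Viability was read as CellTiter-Glo luminescence. Primary runs used MIPE at 11 points (0.78 nM-46 µM) and NPC at 8 points (0.59 nM-46 µM); follow-ups used 11 points.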

[2] = qHTS of pediatric cancer cell lines to identify multiple opportunities for drug repurposing: Confirmatory screen for TC32 cells (AID 1347118);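 note: cells exposed to compound for 48 h before the read; nearly all actives have a fitted effect of over 65% in size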
Outline: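 qHTS, TC32, 48 h drug treatment, CellTiter-Glo luminescence as a proxy for metabolically active cells; primary top concentration 46 µM (MIPE 11-pt, NPC 8-pt); confirmatory 11-pt.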

[3] = qHTS of pediatric cancer cell lines to identify multiple opportunities for drug repurposing: Confirmatory screen for U-2 OS cells (AID 1347122); note: nearly all actives have a fitted effect of over 65% in size
Outline: as §1

[4] = qHTS of pediatric cancer cell lines to identify multiple opportunities for drug repurposing: Confirmatory screen for Rh41 cells (AID 1347123);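 note: 48 h compound exposure; nearly all actives have a fitted effect of over 60% in size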
Outline: as §1

[5] = qHTS of pediatric cancer cell lines to identify multiple opportunities for drug repurposing: Confirmatory screen for RD cells (AID 1347124);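 note: cells exposed to compound for 48 h before viability readout; nearly all actives have a fitted effect of over 65% in size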
Outline: as §1

[6] = qHTS of pediatric cancer cell lines to identify multiple opportunities for drug repurposing: Confirmatory screen for Saos-2 cells (AID 1347127); note: nearly all actives have a fitted effect of over 60% in size
Outline: as §1

[7] = qHTS of pediatric cancer cell lines to identify multiple opportunities for drug repurposing: Confirmatory screen for OHS-50 cells (AID 1347128);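 note: compound exposure lasted 48 h at 37 degrees C; nearly all actives have a fitted effect of over 55% in size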
Outline: as §1

[8] = qHTS of pediatric cancer cell lines to identify multiple opportunities for drug repurposing: Confirmatory screen for SK-N-SH cells (AID 1347129);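 note: cells exposed to compound for 48 h before viability read; nearly all actives have a fitted effect of over 60% in size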
Outline: as §1

[9] = tested on: Zika virus NS2B-NS3 protease; assay: Primary screen GU AMC qHTS for Zika virus inhibitors (AID 1347154); note: nearly all actives have a fitted effect of over 70% in size
Outline: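 Unlinked Zika NS2B hydrophilic domain/NS3 protease domain noncovalent complex (25 nM final) in 10 mM Tris-HCl pH 8.0, 0.01% Tween 20, with AMC peptide substrate. Fluorescence (ex 340, em 450 nm) change over 15 min, room temperature; percent inhibition fitted to 4-parameter Hill equation.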

[10] = qHTS of pediatric cancer cell lines to identify multiple opportunities for drug repurposing: Confirmatory screen for Rh30 cells (AID 1347126); note: nearly all actives have a fitted effect of over 55% in size
Outline: as §1

[11] = qHTS of pediatric cancer cell lines to identify multiple opportunities for drug repurposing: Confirmatory screen for control Hh wild type fibroblast cells (AID 1347121); note: nearly all actives have a fitted effect of over 70% in size
Outline: as §1

[12] = qHTS of pediatric cancer cell lines to identify multiple opportunities for drug repurposing: Confirmatory screen for Rh18 cells (AID 1347125); note: nearly all actives have a fitted effect of over 55% in size
Outline: as §1

Furin (Homo sapiens) = Furin (Homo sapiens) (UniProt P09958); assay: Furin counterscreen qHTS for Zika virus inhibitors (AID 1347149); note: nearly all actives have a fitted effect of over 70% in size
Outline: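 Counterscreen measures cleavage of 2 microM BOC-RVRR-AMC, below its ~15 microM Km, by 5 nM full-length human furin at pH 7.0 after a 15-min compound preincubation. Inhibition derives from the 15-min fluorescence increase at 37C.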

[13] = tested on: Zika virus NS2B-NS3 protease (linked construct); assay: Confirmatory screen NINDS AMC qHTS for Zika virus inhibitors (AID 1347152); note: nearly all actives have a fitted effect of over 70% in size
Outline: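 IC50s from 4-parameter Hill fits of percent inhibition, based on AMC fluorescence gain (340/450 nm) over 15 min with 10 microM Bz-Nle-KRR-AMC. Enzyme: 1 nM linked NS2B-NS3 in Tris-HCl pH 8.0; 15-min compound preincubation.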

[14] = tested on: Zika virus NS2B-NS3 protease (unlinked complex); assay: Confirmatory screen GU AMC qHTS for Zika virus inhibitors (AID 1347153)
Outline: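 Fluorescence change (ex 340/em 450 nm) over 15 min, ~20% substrate conversion, normalized to no-inhibitor and no-enzyme controls, then Hill-fitted. Unlinked protease at 25 nM; AMC peptide 10 µM.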

[15] = qHTS of pediatric cancer cell lines to identify multiple opportunities for drug repurposing: Confirmatory screen for MG 63 (6-TG R) cells (AID 1347119); note: nearly all actives have a fitted effect of over 55% in size
Outline: as §1
Potency is the fitted concentration of half-maximal effect.

Chain of Furin (Homo sapiens) (P09958 whole entry, looked up): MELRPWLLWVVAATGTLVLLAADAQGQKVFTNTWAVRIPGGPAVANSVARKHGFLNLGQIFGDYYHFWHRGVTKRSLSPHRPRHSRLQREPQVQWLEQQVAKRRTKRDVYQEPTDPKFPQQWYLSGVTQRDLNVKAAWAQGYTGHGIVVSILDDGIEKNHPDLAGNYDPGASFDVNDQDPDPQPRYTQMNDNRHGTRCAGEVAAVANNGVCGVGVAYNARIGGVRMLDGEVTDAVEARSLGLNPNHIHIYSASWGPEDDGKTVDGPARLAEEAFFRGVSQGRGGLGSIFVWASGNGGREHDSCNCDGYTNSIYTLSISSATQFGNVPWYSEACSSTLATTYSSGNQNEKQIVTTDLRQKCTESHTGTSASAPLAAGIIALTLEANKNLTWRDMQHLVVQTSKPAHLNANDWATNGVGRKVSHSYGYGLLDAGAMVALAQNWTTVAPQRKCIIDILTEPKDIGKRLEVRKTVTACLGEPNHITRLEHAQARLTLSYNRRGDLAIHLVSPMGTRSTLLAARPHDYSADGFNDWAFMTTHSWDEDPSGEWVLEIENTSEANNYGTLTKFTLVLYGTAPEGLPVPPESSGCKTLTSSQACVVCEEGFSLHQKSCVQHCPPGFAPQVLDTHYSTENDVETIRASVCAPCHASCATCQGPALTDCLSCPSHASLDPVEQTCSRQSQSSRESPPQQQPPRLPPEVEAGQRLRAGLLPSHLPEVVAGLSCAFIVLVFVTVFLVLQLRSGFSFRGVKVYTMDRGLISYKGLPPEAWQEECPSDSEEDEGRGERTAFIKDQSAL

SMILES	Potency [1]	Potency [2]	Potency [3]	Potency [4]	Potency [5]	Potency [6]	Potency [7]	Potency [8]	Potency [9]	Potency [10]	Potency [11]	Potency [12]	Potency (Furin (Homo sapiens))	Potency [13]	Potency [14]	Potency [15]
CC(C)c1nn(-c2c(Cl)cccc2Cl)c2nc(Cc3ccc(OCCO)cc3)[nH]c(=O)c12	0.0827 µM (active)	0.131 µM (active)	0.0827 µM (active)	0.131 µM (active)	0.208 µM (active)	0.0827 µM (active)	0.104 µM (active)	0.118 µM (active)	inactive	–	–	–	–	–	–	–
COc1cc(=C2C=c3ccccc3=N2)[nH]c1=Cc1[nH]c(C)cc1C	7.37 µM (active)	7.37 µM (active)	–	–	–	8.27 µM (active)	–	1.24 µM (active)	inactive	17.4 µM (active)	–	–	–	–	–	–
OCCCNc1cc(-c2ccnc(Nc3cccc(Cl)c3)n2)ccn1	0.261 µM (active)	0.165 µM (active)	–	0.0522 µM (active)	–	0.261 µM (active)	0.329 µM (active)	0.148 µM (active)	inactive	0.414 µM (active)	inactive	–	–	–	–	–
CCS(=O)(=O)c1cccc(-c2cc(C(=O)NC3CCN(C)CC3)c(C)c3[nH]c4ncc(C)cc4c23)c1	1.85 µM (active)	0.117 µM (active)	10.4 µM (active)	0.657 µM (active)	2.61 µM (active)	1.04 µM (active)	1.85 µM (active)	2.09 µM (active)	24.1 µM (active)	0.522 µM (active)	–	1.85 µM (active)	24.1 µM (active)	24.1 µM (active)	24.1 µM (active)	–
COC(=O)c1ccc2c(C(=Nc3ccc(N(C)C(=O)CN4CCN(C)CC4)cc3)c3ccccc3)c(O)[nH]c2c1	–	18.5 µM (active)	13.1 µM (active)	8.27 µM (active)	–	–	14.7 µM (active)	–	inactive	16.5 µM (active)	inactive	26.1 µM (active)	–	–	–	3.29 µM (active)
CN1CC[C@@H](c2c(O)cc(O)c3c(=O)cc(-c4ccccc4Cl)oc23)[C@@H](O)C1	0.414 µM (active)	–	0.329 µM (active)	0.369 µM (active)	0.737 µM (active)	0.522 µM (active)	0.414 µM (active)	0.418 µM (active)	inactive	0.369 µM (active)	inactive	1.17 µM (active)	–	–	–	–
NC(=O)c1cccc2cn(-c3ccc([C@@H]4CCCNC4)cc3)nc12	5.22 µM (active)	1.65 µM (active)	inactive	–	–	inactive	–	inactive	–	–	inactive	inactive	–	–	–	–
O=C(Nc1cn[nH]c1-c1nc2ccc(CN3CCOCC3)cc2[nH]1)NC1CC1	inactive	–	inactive	inactive	inactive	inactive	inactive	inactive	inactive	inactive	inactive	inactive	–	–	–	inactive
CN(c1ncccc1CNc1nc(Nc2ccc3c(c2)CC(=O)N3)ncc1C(F)(F)F)S(C)(=O)=O	7.37 µM (active)	–	7.37 µM (active)	3.69 µM (active)	–	8.27 µM (active)	5.85 µM (active)	3.72 µM (active)	inactive	–	inactive	inactive	–	–	–	–
CC(C)c1cc(-c2n[nH]c(=O)n2-c2ccc3c(ccn3C)c2)c(O)cc1O	inactive	inactive	–	–	–	–	inactive	inactive	–	–	inactive	–	–	–	–	–
CS(=O)(=O)N1CCN(Cc2cc3nc(-c4cccc5[nH]ncc45)nc(N4CCOCC4)c3s2)CC1	15.1 µM (active)	1.35 µM (active)	–	0.851 µM (active)	–	–	5.37 µM (active)	4.29 µM (active)	–	1.07 µM (active)	–	1.07 µM (active)	–	–	–	–
Cc1ccc(C(=O)Nc2ccc(CN3CCN(C)CC3)c(C(F)(F)F)c2)cc1C#Cc1cnc2cccnn12	–	0.0037 µM (active)	2.93 µM (active)	0.585 µM (active)	20.8 µM (active)	–	inactive	1.48 µM (active)	34.1 µM (active)	5.22 µM (active)	inactive	10.4 µM (active)	–	–	–	inactive
C=CC(=O)Nc1cccc(Oc2nc(Nc3ccc(N4CCN(C)CC4)cc3)ncc2Cl)c1	–	1.17 µM (active)	2.61 µM (active)	2.61 µM (active)	–	2.93 µM (active)	5.22 µM (active)	2.96 µM (active)	inactive	–	20.8 µM (active)	–	–	–	–	2.93 µM (active)
CC(C)(C)c1cnc(CSc2cnc(NC(=O)C3CCNCC3)s2)o1	0.261 µM (active)	0.465 µM (active)	1.31 µM (active)	0.329 µM (active)	0.585 µM (active)	0.465 µM (active)	0.329 µM (active)	0.935 µM (active)	inactive	–	inactive	–	–	–	–	–
COc1cc2c(NC3CCN(C(C)C)CC3)nc(C3CCCCC3)nc2cc1OCCCN1CCCC1	26.1 µM (active)	4.14 µM (active)	inactive	–	26.1 µM (active)	–	–	7.43 µM (active)	inactive	inactive	inactive	–	–	–	–	–
Cc1cc(Nc2cc(NC(=O)c3c(Cl)cccc3Cl)ccn2)nc(N)n1	5.22 µM (active)	0.827 µM (active)	–	0.269 µM (active)	inactive	1.31 µM (active)	0.369 µM (active)	13.6 µM (active)	inactive	24 µM (active)	20.8 µM (active)	–	–	–	–	–
